Data on 25 molecules can be found in PubChem BioAssay (NCATS).

Test [1] in a line: qHTS assay for measurement of the activity of small molecule inhibitors on Zika virus induced Caspase-3 activity in human iPSC derived neural progenitor cells (hNPCs) (AID 1224857). Note: nearly all actives have a fitted effect of over 65% in size. In short, it runs like this: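 Zika virus (2 FFU/cell) infection of human iPSC-derived NPCs, 6 h, following 1 h compound preincubation. Read-out: Caspase-Glo 3/7 luminescence.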
Test [2] can be described thus: qHTS assay for measurement of the activity of small molecule inhibitors on Zika virus induced Caspase-3 activity in human astrocytoma cells (AID 1224859). An outline of the steps:
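Caspase activation in ZIKV-infected SNB-19 cells (2 FFU/cell, 6 h) measured by Caspase-Glo 3/7 luminescence after 30 min RT; compound pre-incubated 1 h; normalised to uninfected and infected controls.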

A short description of test [3]: qHTS assay to identify small molecule inhibitors of chordoma cells - UCH-2 (AID 1259356).
Test [4] in a line: qHTS profiling of the MIPE4 collection as inhibitors of Plasmodium falciparum (3D7) proliferation (AID 743344; call rule not given here). Conditions: P. falciparum 3D7 in erythrocytes, SYBR Green DNA fluorescence, 72 h; at 28.5 µM (top of the series) unless noted. In short, it runs like this:
(§1)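 Erythrocytes infected with P. falciparum (0.3% parasitemia, 2.5% hematocrit) incubated with compounds 72 h at 37 C, 5% CO2. Lysis with saponin/Triton buffer containing SYBR Green I, overnight at room temperature in the dark; DNA fluorescence (485/535 nm) normalised to 0.29 uM artemisinin and DMSO.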

The nature of test [5]: qHTS profiling of the MIPE4 collection as inhibitors of Plasmodium falciparum (DD2) proliferation (AID 743345; call rule not given here). Conditions: P. falciparum Dd2 in erythrocytes, SYBR Green DNA, 72 h; at 28.5 µM (top of the series) unless noted. In short, it runs like this:
as §1

The nature of test [6]: qHTS profiling of the MIPE4 collection as inhibitors of Plasmodium falciparum (DD2) proliferation (Rep 2) (AID 743346; call rule not given here). The following applies: P. falciparum Dd2 in erythrocytes, SYBR Green DNA, 72 h; at 28.5 µM (top of the series) unless noted. In short, it runs like this:
as §1

Test [7] in a line: qHTS profiling of the MIPE4 collection as inhibitors of Plasmodium falciparum (HB3) proliferation (AID 743347; call rule not given here). Conditions: P. falciparum HB3 in erythrocytes, SYBR Green DNA, 72 h; at 28.5 µM (top of the series) unless noted. The source says: Plasmodium falciparum is a virulent malarial parasite that kills 1-2 million people worldwide each year. Transmitted by mosquitoes, the sporozoite form of the parasite enters the blood stream to infect hepatocytes, where they become merozoites that infect red blood cells (erythrocytes). Within erythrocytes, merozoites begin a […] cycle of growth and division, after which the parasite is released to infect new red blood cells. Gametocytes, which form within erythrocytes as well, circulate in the bloodstream and are ingested by the mosquito, thereby completing the life cycle. To profile malarial isolates for differential chemical responses and to identify inhibitors of malarial growth, an assay that measures P. falciparum growth and replication within erythrocytes was employed. This assay uses a DNA binding fluorescent dye (SYBR Green) to detect parasite DNA following cell lysis. Because mature erythrocytes lack DNA, only Plasmodium-derived DNA is detected.
The SYBR Green viability assay was adapted from a method described previously (Plouffe et al., 2008). For screening 3 ul culture medium was dispensed into 1536 well black clear bottom plates (Aurora Biotechnologies) using a Multidrop Combi (Thermo Fisher Scientific Inc.), 23 nL compounds in DMSO were added by a pin tool (Kalypsys), and 5 ul of erythrocytes infected with P. falciparum (0.3% parasitemia, 2.5% hematocrit final concentration) were added. The plates were incubated at 37 C in a humidified incubator in 5% CO2 for 72 h, and 2 ul lysis buffer (20 mM Tris HCl, 10 mM EDTA, 0.16% saponin, 1.6% triton X, 10X SYBR Green I supplied as 10,000X […] by Invitrogen) was added to each well. The plates were mixed for 25 sec with gentle shaking and incubated overnight at room temperature in the dark. The following morning, fluorescence intensity at 485(14) nm excitation and 535(25) nm emission wavelengths was measured on an EnVision (Perkin Elmer) plate reader. Plate reads were normalized relative to the control inhibitor (0.29 uM artemisinin) and vehicle (DMSO) wells present on each plate and then corrected by an algorithm using vehicle-only control plates at the beginning and end of the compound plate stack.

Test [8] is described as follows: qHTS assay to identify small molecule inhibitors of chordoma cells - UCH-1 (AID 1259355). Note: nearly all actives have a fitted effect of over 55% in size. An outline of the steps: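 Cells (800/well) were seeded and left overnight at 37 C, 5% CO2, then treated with drugs at 15 concentrations plus a combination mix of auranofin, camptothecin, doxorubicin, rubitecan and topotecan. Viability after 48hr was read by CellTiter-Glo luminescence.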

Test [9] in a line: qHTS profiling for inhibitors of Plasmodium falciparum (DD2) proliferation (AID 743323; call rule not given here). Conditions: lower = more inhibition; at 28.7 µM (top of the series) unless noted. In short, it runs like this:
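SYBR Green fluorescence (ex 485, em 535 nm) of lysed cultures gives parasite DNA content; wells normalized to artemisinin (0.29 uM) and DMSO controls. Infected red cells: 0.3% parasitemia, 2.5% hematocrit, 72 h, 37 C.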

Test [10] can be described thus: qHTS profiling for inhibitors of Plasmodium falciparum (HB3) proliferation (AID 743324). Conditions: Plasmodium falciparum HB3 blood-stage proliferation; at 28.7 µM (top of the series) unless noted. In short, it runs like this: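 P. falciparum HB3 grown in erythrocytes (0.3% parasitemia, 2.5% hematocrit final) with compound for 72 h at 37 C, 5% CO2. Parasite DNA detected by SYBR Green after saponin/triton lysis overnight; normalized to 0.29 uM artemisinin and DMSO.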

Results filed as inconclusive are left out. A call without a number means that no potency is given here. The source made the active and inactive calls. Unless noted, calls come from the whole dose curve; as a rule, active = well fitted curve in the direction sought with a large enough effect; inconclusive = small, poorly fitted or top-dose-only effect, or another doubt; inactive = no such curve, though single readings can be large; an effect the other way counts as inactive or inconclusive.

Take `CC(C)(C)CC(C)(C)c1ccc(O)c(Cc2ccc(Cl)cc2Cl)c1`: the result in test [1] and in test [2] was inactive. Also, the Potency entry in test [3] is “inactive”.

Regarding `N[C@H](Cc1c[nH]c2ccccc12)C(=O)O`, the molecule was classed as inactive in [1] and in test [2]. Also, the Potency result in test [3] is “inactive”.

`CC[C@@H](CO)NCCN[C@@H](CC)CO` had a parasite growth, % of DMSO control in test [4] of 98.8%. In addition, in [5], the parasite growth remaining, % of DMSO control (lower = more inhibition) came out at 106%. The molecule also came in with a parasite growth, % of control (lower = inhibition) in test [6] of 68.5%. Also, the growth, % of control in [7] is 106%. Besides, the call in [1] and in [2] was inactive. Also, the Potency entry in test [8] and in test [3] was “inactive” in each case.

In test [9], `COc1cccc(CCc2ccccc2OCC(CN(C)C)OC(=O)CCC(=O)O)c1` (centres undefined) registered an activity, percent of control of 1.06%. In test [10], the remaining proliferation (% of control), lower = more inhibition stood at 1.2%. Further, the parasite growth, % of DMSO control in test [4] is 7.32%. Moreover, in [5], the parasite growth remaining, % of DMSO control (lower = more inhibition) is 11.9%. Also, the parasite growth, % of control (lower = inhibition) in test [6] came to 21.2%. In addition, the growth, % of control in [7] was 5.27%. For the same molecule, the call in [1] and in [2] was inactive. For the same molecule, in test [8], the Potency entry was “inactive”.

On to `CC1(C)O[C@@H]2C[C@H]3[C@@H]4C[C@H](F)C5=CC(=O)C=C[C@]5(C)[C@H]4[C@@H](O)C[C@]3(C)[C@]2(C(=O)CO)O1`, for which the molecule was called inactive in test [1] and in [2]. Further, the Potency result in test [3] was “inactive”.

Regarding `c1ccc(CNCCNCc2ccccc2)cc1`, the result in test [1] and in test [2] was inactive. Also, the Potency entry in test [8] and in test [3] was “inactive” in each case.

For the molecule `CCN(CC)C(=O)/C(C#N)=C/c1cc(O)c(O)c([N+](=O)[O-])c1`, the call in test [1] and in [2] was inactive. Moreover, the Potency result in [3] is “inactive”.

For `CC(C)(C(=O)c1cccnc1)c1cccnc1`, the outcome in test [1] and in test [2] was inactive. In test [3], the Potency entry is “inactive”.

Take `CCCCCCCCCCCCCCCCCC(=O)OCC(O)CO` (centres undefined): the outcome in [1] and in test [2] was inactive. Moreover, the Potency result in test [3] was “inactive”.

As to `CC(=O)N(O)CCCCCNC(=O)CCC(=O)N(O)CCCCCNC(=O)CCC(=O)N(O)CCCCCN`, the molecule was called inactive in test [1] and in test [2]. For the same molecule, the Potency result in test [3] was “inactive”.

As for `Cc1c(N(C)CS(=O)(=O)O)c(=O)n(-c2ccccc2)n1C`, the call in test [1] and in [2] was inactive. Also, the Potency result in test [3] was “inactive”.

Consider `COc1cc(/C=C/C(=O)O[C@H]2CC[C@]34C[C@]35CC[C@]3(C)[C@@H]([C@H](C)CCC=C(C)C)CC[C@@]3(C)[C@@H]5CC[C@H]4C2(C)C)ccc1O`, for which the call in [1] and in test [2] was inactive. The Potency entry in [3] is “inactive”.

Take `CN1CCN(CCCN2c3ccccc3Sc3ccc(S(=O)(=O)N(C)C)cc32)CC1`: in test [9], the activity, percent of control stood at 2.48% [at 9.63 µM]. This molecule also had a remaining proliferation (% of control), lower = more inhibition in [10] of 1.27% [at 9.63 µM]. The molecule further registered a parasite growth, % of DMSO control in [4] of 63.5% [at 9.64 µM]. Also, the parasite growth remaining, % of DMSO control (lower = more inhibition) in [5] was found to be 44% [at 9.64 µM]. In test [6], this molecule registered a parasite growth, % of control (lower = inhibition) of 48.8% [at 9.64 µM]. Also, the growth, % of control in [7] was found to be 68.8% [at 9.64 µM]. Moreover, the result in test [1] and in test [2] was inactive. The Potency entry in test [8] and in test [3] was “inactive” each time.

`CCN(CCCCOC(=O)c1ccc(OC)c(OC)c1)C(C)Cc1ccc(OC)cc1` (centres undefined): the outcome in test [1] and in test [2] was inactive. Moreover, the Potency entry in test [3] is “inactive”.

Take `Nc1ccc(C(=O)Nc2ccccc2N)cc1`: the call in [1] and in test [2] was inactive. Moreover, the Potency result in [3] is “inactive”.

Take `Oc1ccc(O)cc1`: the call in test [1] and in [2] was inactive. Also, the Potency entry in test [3] was “inactive”.

For the molecule `CC(=O)OCC(=O)[C@@]1(O)CC[C@H]2[C@@H]3CCC4=CC(=O)C=C[C@]4(C)[C@H]3[C@@H](O)C[C@@]21C`, the result in test [1] and in test [2] was inactive. In addition, in test [3], the Potency entry was “inactive”.

Regarding `OCc1ccccc1O`, the result in test [1] and in test [2] was inactive. Moreover, the Potency result in [3] is “inactive”.

As for `C[C@H](O)C(=O)Nc1c(I)c(C(=O)NC(CO)CO)c(I)c(C(=O)NC(CO)CO)c1I`, the call in [1] and in test [2] was inactive. For the same molecule, the Potency entry in test [3] is “inactive”.

Consider `COC(=O)[C@H]1[C@H]2C[C@H]3c4[nH]c5ccccc5c4CCN3C[C@H]2CC[C@@H]1O`, for which the result in test [1] and in test [2] was inactive. Besides, in test [3], the Potency result is “inactive”.

Regarding `O=C1[C@H]2CCCC[C@H]2C(=O)N1CCCCN1CCN(c2nsc3ccccc23)CC1`, the result in [1] and in [2] was inactive. In test [3], the Potency entry is “inactive”.

In the case of `C[C@@H]1C[C@H]2[C@@H]3CCC4=CC(=O)C=C[C@]4(C)[C@@]3(F)[C@@H](O)C[C@]2(C)[C@H]1C(=O)CO`, the molecule was classed as inactive in [1] and in test [2]. In [3], the Potency entry is “inactive”.

As to `CN1CCC[C@@H]1c1cccnc1`, the molecule was called inactive in [1] and in test [2]. Further, in [3], the Potency entry was “inactive”.

On to `CC(=O)OCC(=O)[C@@]12OC(C)(C)O[C@@H]1C[C@H]1[C@@H]3C[C@H](F)C4=CC(=O)C=C[C@]4(C)[C@@]3(F)[C@@H](O)C[C@@]12C`, for which the call in [1] and in [2] was inactive. Also, the Potency result in test [3] is “inactive”.

Regarding `C[C@]12C=CC(=O)C=C1[C@@H](F)C[C@@H]1[C@@H]2[C@@H](O)C[C@@]2(C)[C@H]1CC[C@]2(O)C(=O)CO`, the call in test [1] and in test [2] was inactive. Moreover, the Potency result in [3] is “inactive”.
